Reference: PubChem BioAssay (NCI)
About 83,000 compounds went through this panel and 20% of them were active in at least one assay; those are over-represented in the sample as a whole.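 Note: values are percent growth. 100 is the growth of untreated cells, values between 100 and 0 indicate rising inhibition; between -100 and 0 indicates cell death.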 A number with no mark means an inactive call. Activity calls are given as the source filed them. How the source made its calls: active means growth percent below 10; inactive means the rest.

The molecules below were run on HL-60(TB) leukemia (assay: NCI-60 one-dose screen, 48 h (100 = growth as untreated, 0 = no growth, -100 = all killed)). Conditions: 10 µM unless noted.

Row | Compound | growth
1 | CC(NC(=O)CCl)c1ccccc1 (stereo not given) | 83.4%
2 | FC(F)(F)c1ccc(-c2cnc(Cl)nc2NCc2cc(C(F)(F)F)cc(C(F)(F)F)c2)cc1 | 5.98% (active)
3 | CC(=O)N1CC(Nc2ccc(OC(F)(F)F)cc2)=CC1=O | -8.58% (active)
4 | O=C(Nc1ccc(Oc2ccc(NC(=O)Nc3ccccc3Cl)cc2)cc1)Nc1ccccc1Cl | 51.7%
5 | COC(=O)[C@@]1(C)CC[C@]2(C)CC[C@]3(C)C4=CC=C5C(=CC(=O)C(O)=C5C)[C@]4(C)[C@@H](O)C[C@@]3(C)[C@@H]2C1 | 49.6%
6 | O=C(/C=C/c1ccc(F)cc1)c1ccc(NC(=O)N2CCN(c3cc4c(cc3F)c(=O)c(C(=O)O)cn4C3CC3)CC2)cc1 | 98.1%
7 | CN(/C(N)=N/N=C/c1c2ccccc2cc2ccccc12)C1CCCCC1 | 35.4%
8 | O=C(CCc1nc(-c2cccc(Cl)c2)no1)Nc1ccccn1 | 102%
9 | O=S(=O)(NCCCNc1nccc(-c2c(-c3ccc(F)cc3)nc3sccn23)n1)c1ccc2ccccc2c1 | 34.8%
10 | O=CN1N=C(c2cccc(Nc3ccnc4cc(Cl)ccc34)c2)CC1c1ccc(Cl)cc1 (stereo not given) | -4.94% (active)
11 | COc1ccc2nc(-n3nc(C)cc3C)c(-n3nc(C)cc3C)nc2c1 | 104%
12 | CSCCC(NC(=O)C(Cl)Cl)C(=O)O (stereo not given) | 98.1%
13 | COc1ccc(C(C)=O)c(OC)c1 | 115%
14 | COc1ccc(-c2cc(/C=C/C(=O)c3ccc(OC)c(OC)c3)[nH]n2)cc1 | -43.7% (active)
15 | CC(C)N=C1CCCC1C(=S)SSC(=S)C1CCCC1=NC(C)C (stereo not given) | 75.8%
16 | O=C(CCN1CCCC1)Nc1ccc2c(NCCCc3ccccc3)c3ccccc3nc2c1 | -55.6% (active)
17 | CN(C)c1ccc2cc3c(cc2c1)Oc1ccccc1N3.[Cl][Zn][Cl] | -10.4% (active)
18 | Cc1cccc(CNc2c3ccccc3nc3ccccc23)c1 | 12.5%
19 | COc1cccc(NC(=O)NCCNc2nccc(-c3c(-c4ccc(F)cc4)nc4sccn34)n2)c1 | 92.7%
20 | Cc1c(C(=O)C(SC(=S)N2CCOCC2)SC(=S)N2CCOCC2)nnn1-c1ccc([N+](=O)[O-])cc1 | 91.3%

Row | Compound | growth
21 | COc1cc(-c2nc(SCCC(C)C)nc(Nc3ccc(S(N)(=O)=O)cc3)c2C#N)cc(OC)c1OC | -18.9% (active)
22 | CCS(=O)(=O)OCCO[C@H]1Cc2cc3ccc(=O)oc3cc2OC1(C)C | 106%
23 | Nc1ccccc1NC(=O)c1ccc(CN2CCC/C(=C\c3ccccn3)C2=O)cc1 | -18% (active)
24 | CCN(CC)CCOc1ccc(/C(=C(\C)c2ccc(Cl)cc2)c2ccc(Cl)cc2)cc1 | 41.4%
25 | Oc1ccc(Cl)cc1C(c1cc(Cl)ccc1O)C(Cl)(Cl)Cl | 69%
26 | Cc1nn(CC(=O)O)c2c1C(=O)CC(C)(C)C2 | 100%
27 | Cc1ccc(Cl)cc1NC(=O)c1cc2ccccc2cc1O | -49.5% (active)
28 | O=C1C[C@H](Sc2nc(-c3ccc(F)cc3)cc(C(F)(F)F)n2)[C@H]2CO[C@@H]1O2 | 46.9%
29 | COc1ccc(/C(Cl)=N/N=C(\Cl)c2cc(OC)c(OC)c(OC)c2)cc1OC(C)=O | 81.2%
30 | O=C(Nc1ccccc1)Oc1cccc2cccnc12 | 57.3%
31 | Cc1nc([N+](=O)[O-])c(Sc2nncc(-c3ccccc3)n2)n1C | 91.7%
32 | O=C(/C=C/c1cccc(O)c1)c1cccc(-n2cc(-c3ccc4ccccc4c3)[nH]c2=O)c1 | -21.5% (active)
33 | COc1ccc(C2=NOC(CC(=O)N(CCO)CCO)C2)cc1OC1CCCC1 (stereo not given) | 110%
34 | c1ccc(CSc2ncnc3nc[nH]c23)nc1 | 96.4%
35 | O=Cc1nc2ccccc2[nH]1 | 98%
36 | Cc1cc(C)nc(NS(=O)(=O)c2ccc(Nc3ccc4c5c(n(CCCN(C)C)c(=O)c4c3)-c3ccccc3C5=O)cc2)n1 | 70.6%
37 | CO/N=C(/C(=O)NC1C(=O)N2C(C(=O)O)=C(COC(N)=O)CSC12)c1ccco1 (stereo not given) | 109%
38 | COc1cc2nc(-c3ccc(Cl)cc3)cc(OCCCN3CCCCC3)c2cc1OC | 29.6%
39 | CCN(CC)c1ccc(/C=C/C2=[N+](C)c3ccccc3C2(C)C)cc1 | 11.3%
40 | O=C1/C(=C/c2ccc([N+](=O)[O-])s2)Oc2cc(Cl)ccc21 | -11.7% (active)
